The results in this text go back to PubChem BioAssay (Tox21).

The nature of experiment [1]: qHTS assay to identify small molecule antagonists of the glucocorticoid receptor (GR) signaling pathway - cell viability counter screen (AID 720693). Further: nearly all actives have a fitted effect of over 55% in size. On the technique in general: In qHTS, concentration-response curves come from the screen itself.
A short description of experiment [2]: qHTS assay for identifying genotoxic compounds that show differential cytotoxicity against isogenic chicken DT40 cell lines with known DNA damage response pathways - wild type cell line (AID 743012). Further: nearly all actives have a fitted effect of over 60% in size. Further: potency means the concentration at half of the fitted maximal effect. A digest of the protocol:
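Cells (DT40 wild type, 300/well) are treated with DMSO-dissolved compounds after a ~0.5 h pre-incubation and kept 40 h at 37 C/5% CO2. Viability is then measured by CellTiter-Glo luminescence following 30 min at room temperature.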

Experiment [3] in a line: qHTS assay for identifying genotoxic compounds that show differential cytotoxicity against isogenic chicken DT40 cell lines with known DNA damage response pathways - Rev3 mutant cell line (AID 743014). Further: nearly all actives have a fitted effect of over 55% in size. Further: potency means the concentration at half of the fitted maximal effect.
The nature of experiment [4]: qHTS assay for identifying genotoxic compounds that show differential cytotoxicity against isogenic chicken DT40 cell lines with known DNA damage response pathways - Rad54/Ku70 mutant cell line (AID 743015). Further: nearly all actives have a fitted effect of over 60% in size. Further: potency means the concentration at half of the fitted maximal effect.
The nature of experiment [5]: qHTS assay to identify small molecule antagonists of the androgen receptor (AR) signaling pathway - cell viability counter screen (AID 743033; further: nearly all actives have a fitted effect of over 45% in size; further: potency means the concentration at half of the fitted maximal effect).
Experiment [6] in a line: qHTS assay to identify small molecule antagonists of the androgen receptor (AR) signaling pathway using the MDA cell line - cell viability counter screen (AID 743041; further: nearly all actives have a fitted effect of over 45% in size; further: potency means the concentration at half of the fitted maximal effect). A digest of the protocol:
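Cells were plated at 3,000 per well and left 5 h. Compounds in DMSO were then pinned in, followed by R1881. After 16 h at 37C, CellTiter-Fluor fluorescence gave viability.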

Experiment [7] has as its system thyroid hormone receptor (rat, GH3 cells). The experiment can be described thus: qHTS assay to identify small molecule agonists of the thyroid receptor (TR) signaling pathway (AID 743066; calls by dose curve).
The nature of experiment [8]: qHTS assay to identify small molecule antagonists of the estrogen receptor alpha (ER-alpha) signaling pathway - cell viability counter screen (AID 743074; calls by dose curve;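 further: HEK293 cells carrying ER-alpha-UAS-bla reporter stimulated with 17beta-estradiol; nearly all actives have a fitted effect of over 45% in size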).
A short description of experiment [9]: qHTS assay to identify small molecule antagonists of the estrogen receptor alpha (ER-alpha) signaling pathway using the BG1 cell line - cell viability counter screen (AID 743081).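 Further: compound given together with 17beta-estradiol as the ER stimulus; nearly all actives have a fitted effect of over 45% in size.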
Another experiment addresses Aromatase (Homo sapiens) (UniProt P11511). Nature of the experiment: qHTS assay to identify aromatase inhibitors (AID 743083). Further: nearly all actives have a fitted effect of over 55% in size. Further: potency means the concentration at half of the fitted maximal effect.
Experiment [10] has as its target Androgen receptor (Homo sapiens) (UniProt P10275). The experiment can be described thus: qHTS assay to identify small molecule antagonists of the androgen receptor (AR) signaling pathway (AID 743035; active means well fitted inhibition curve with a large enough effect in the signal ratio in the repeat runs, not every such curve was filed as active; inconclusive means weak or mixed curves, or effect the other way; inactive means no such curve, though single readings can be large or run the other way; the % refers to the signal ratio; further: potency means the concentration at half of the fitted maximal effect). An outline of the steps: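 Antagonism is scored as loss of R1881-driven beta-lactamase reporter expression in HEK293 cells carrying the reporter under a UAS element, after 16 h co-treatment at 37C and a 2 h room-temperature FRET substrate read.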

Experiment [11] has the same target. Nature of the experiment: qHTS assay to identify small molecule agonists of the androgen receptor (AR) signaling pathway using the MDA cell line (AID 743040; further: nearly all actives have a fitted effect of over 20% in size). A digest of the protocol:
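Cells plated, 5 h at 37C/0% CO2; compound or DMSO pinned; 16 h at 37C; ONE-Glo added; luminescence measured after 30 min at room temperature. Reporter line: MDA-kb2 with MMTV-luciferase responsive to AR and GR.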

Experiment [12] has the same target. The experiment can be described thus: qHTS assay to identify small molecule antagonists of the androgen receptor (AR) signaling pathway using the MDA cell line (AID 743042; further: nearly all actives have a fitted effect of over 55% in size; further: potency means the concentration at half of the fitted maximal effect). A digest of the protocol: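 Antagonist mode: compounds plus R1881 agonist added to MDA-kb2 AR-luc cells, incubated 16 h at 37C. Luciferase reporter luminescence quantified, with multiplexed CellTiter-Fluor readout for cell viability.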

Experiment [13] is described as follows: qHTS assay to identify small molecule antagonists of the thyroid receptor (TR) signaling pathway - cell viability counter screen (AID 743064). Further: nearly all actives have a fitted effect of over 50% in size. Further: potency means the concentration at half of the fitted maximal effect. A digest of the protocol: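 GH3.TRE-Luc rat pituitary cells carrying a TRE-luciferase reporter were treated with compound plus 1 nM T3 (final) for 23.5 h at 37 °C. Viability was then read in the same wells by CellTiter-Fluor fluorescence after a further 30 min.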

Experiment [14] can be described thus: qHTS assay to identify small molecule antagonists of the thyroid receptor (TR) signaling pathway (AID 743065). Further: nearly all actives have a fitted effect of over 55% in size. Further: potency means the concentration at half of the fitted maximal effect. A digest of the protocol:
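Antagonism measured as loss of luciferase signal in GH3 cells stably carrying a TRE-luciferase reporter, co-treated with compound and T3 (1 nM final) for 23.5 h at 37 C. Viability was read in the same well by CellTiter-Fluor.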

The target of experiment [15] is Estrogen receptor (Homo sapiens) (UniProt P03372). The experiment can be described thus: qHTS assay to identify small molecule agonists of the estrogen receptor alpha (ER-alpha) signaling pathway (AID 743075; calls by dose curve).
Estrogen receptor (Homo sapiens), sequence (P03372 whole entry, looked up): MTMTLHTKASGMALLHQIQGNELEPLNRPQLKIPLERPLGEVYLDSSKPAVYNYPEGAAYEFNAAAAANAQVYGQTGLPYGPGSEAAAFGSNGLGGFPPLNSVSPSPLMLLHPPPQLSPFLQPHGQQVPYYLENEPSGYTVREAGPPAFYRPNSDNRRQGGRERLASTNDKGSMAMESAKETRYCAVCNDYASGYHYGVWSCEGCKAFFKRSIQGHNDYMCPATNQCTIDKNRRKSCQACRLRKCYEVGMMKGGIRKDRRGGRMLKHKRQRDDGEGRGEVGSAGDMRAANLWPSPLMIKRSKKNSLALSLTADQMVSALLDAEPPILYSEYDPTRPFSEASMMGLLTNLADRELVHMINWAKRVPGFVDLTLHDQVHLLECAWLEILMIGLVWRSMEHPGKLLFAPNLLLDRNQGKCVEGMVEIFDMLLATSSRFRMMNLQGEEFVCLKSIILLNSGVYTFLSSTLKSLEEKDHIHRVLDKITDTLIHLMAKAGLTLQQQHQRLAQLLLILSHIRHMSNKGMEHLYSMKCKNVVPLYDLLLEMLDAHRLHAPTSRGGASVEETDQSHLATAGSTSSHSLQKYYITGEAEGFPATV
Experiment [16] shares this target. The experiment can be described thus: qHTS assay to identify small molecule antagonists of the estrogen receptor alpha (ER-alpha) signaling pathway (AID 743069; active means well fitted curve in the direction sought with a large enough effect in the signal ratio in the repeat runs, not every such curve was filed as active; inconclusive means weak or mixed curves, or effect the other way; inactive means no such curve, though single readings can be large or run the other way; the % refers to the signal ratio; further: potency means the concentration at half of the fitted maximal effect). A digest of the protocol:
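ER-alpha-UAS-bla GripTite HEK293 line; 2% charcoal-stripped FBS overnight; plated, 4 hr 37C/5% CO2; cpd in DMSO + 17beta-estradiol, 18 hr 37C; LiveBLAzer B/G FRET substrate 2 hr RT; fluorescence intensity.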

The nature of experiment [17]: qHTS assay to identify small molecule antagonists of the estrogen receptor alpha (ER-alpha) signaling pathway using the BG1 cell line (AID 743080; calls by dose curve;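 further: BG1 cells stimulated with 17beta-estradiol alongside compound; nearly all actives have a fitted effect of over 25% in size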). A digest of the protocol:
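BG1Luc4E2, endogenous ER-alpha, 4xERE-luc; 5 d charcoal-stripped FBS, phenol red free; 24 h plating; cpd + 17beta-estradiol 21.5 h, 37 C/5% CO2; CellTiter-Fluor viability 30 min, then ONE-Glo luciferase 30 min RT.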

For experiment [18], the target named is Androgen receptor (Homo sapiens) (UniProt P10275). The experiment can be described thus: qHTS assay to identify small molecule agonists of the androgen receptor (AR) signaling pathway (AID 743036; active means well fitted activation curve with a large enough effect in the signal ratio in the repeat runs, with a control signal flat, not every such curve was filed as active; inconclusive means weak or mixed curves, or effect the other way; inactive means no such curve, though single readings can be large or run the other way; the % refers to the signal ratio). An outline of the steps:
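HEK293 cells stably carrying a UAS-driven beta-lactamase reporter (GeneBLAzer AR-UAS-bla-GripTite) were plated at 2,000 cells/well, rested 4 h at 37C, then exposed to compounds in DMSO for 16 h. LiveBLAzer B/G FRET substrate was added for 2 h at room temperature; fluorescence read.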

The target in experiment [19] is Estrogen receptor (Homo sapiens) (UniProt P03372). The experiment can be described thus: qHTS assay to identify small molecule agonists of the estrogen receptor alpha (ER-alpha) signaling pathway using the BG1 cell line (AID 743079). Further: nearly all actives have a fitted effect of over 20% in size. Further: potency means the concentration at half of the fitted maximal effect. Conditions: BG1Luc4E2 cells, ERE-luciferase agonist, 22 h; activation: at 70.3 µM (top of the series).

Unmarked numbers belong to inactive results. Calls of active or inactive are those of the source. Unless noted, the call rests on the fitted dose curve; in most records, active means well fitted curve in the direction sought with a large enough effect in the repeat runs; inconclusive means weak or mixed curves; inactive means no such curve, though single readings can be large; an effect the other way counts as inactive or inconclusive.
On the % scale 0 is the no-effect control and ±100 the full control effect.

Androgen receptor (Homo sapiens), sequence (P10275 whole entry, looked up): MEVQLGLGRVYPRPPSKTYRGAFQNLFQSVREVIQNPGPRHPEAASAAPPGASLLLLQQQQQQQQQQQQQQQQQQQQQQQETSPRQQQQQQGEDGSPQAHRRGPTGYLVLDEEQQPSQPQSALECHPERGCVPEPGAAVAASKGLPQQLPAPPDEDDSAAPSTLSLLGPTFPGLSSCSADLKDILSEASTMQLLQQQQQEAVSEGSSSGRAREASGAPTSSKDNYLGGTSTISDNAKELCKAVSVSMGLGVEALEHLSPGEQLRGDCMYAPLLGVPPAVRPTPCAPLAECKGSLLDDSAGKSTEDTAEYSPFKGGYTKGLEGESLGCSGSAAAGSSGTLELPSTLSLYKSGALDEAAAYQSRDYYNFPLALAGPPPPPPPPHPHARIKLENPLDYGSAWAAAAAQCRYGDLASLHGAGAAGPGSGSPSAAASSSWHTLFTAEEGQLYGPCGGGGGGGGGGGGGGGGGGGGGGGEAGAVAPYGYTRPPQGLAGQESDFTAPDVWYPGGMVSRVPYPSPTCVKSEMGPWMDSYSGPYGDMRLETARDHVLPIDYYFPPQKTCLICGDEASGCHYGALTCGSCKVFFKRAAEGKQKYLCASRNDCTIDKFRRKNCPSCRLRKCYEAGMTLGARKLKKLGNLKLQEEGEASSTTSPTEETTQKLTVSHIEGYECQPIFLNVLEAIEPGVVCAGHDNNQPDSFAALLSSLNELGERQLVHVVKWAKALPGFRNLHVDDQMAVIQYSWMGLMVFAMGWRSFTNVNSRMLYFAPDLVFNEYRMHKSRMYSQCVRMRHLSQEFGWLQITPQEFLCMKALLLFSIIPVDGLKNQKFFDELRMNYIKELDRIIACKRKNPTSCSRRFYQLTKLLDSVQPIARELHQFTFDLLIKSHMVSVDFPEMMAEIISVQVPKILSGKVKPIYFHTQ
Aromatase (Homo sapiens), sequence (P11511 whole entry, looked up): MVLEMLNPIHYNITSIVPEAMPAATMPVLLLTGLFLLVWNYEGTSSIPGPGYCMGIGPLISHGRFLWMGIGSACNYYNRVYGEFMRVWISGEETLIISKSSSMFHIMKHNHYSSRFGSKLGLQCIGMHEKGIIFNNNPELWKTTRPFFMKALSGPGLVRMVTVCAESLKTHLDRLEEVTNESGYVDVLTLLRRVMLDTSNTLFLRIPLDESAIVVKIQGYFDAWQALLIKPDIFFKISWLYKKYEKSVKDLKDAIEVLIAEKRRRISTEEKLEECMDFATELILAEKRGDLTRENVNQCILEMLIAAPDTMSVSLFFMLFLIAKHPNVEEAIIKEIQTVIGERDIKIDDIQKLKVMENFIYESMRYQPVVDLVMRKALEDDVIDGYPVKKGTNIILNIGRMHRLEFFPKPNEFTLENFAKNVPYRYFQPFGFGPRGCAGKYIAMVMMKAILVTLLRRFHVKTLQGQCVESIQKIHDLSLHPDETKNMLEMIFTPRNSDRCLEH

Regarding `CC(=O)[O-].CC(=O)[O-].CC(=O)[O-].[Sb+3]`, the viability change, negative = cytotoxic in experiment [1] is -0.477% [at 7.04 µM]; in [6], -11.1% [at 8.47 µM]. The activity change, negative = cytotoxicity in experiment [2] was -1.26% [at 8.52 µM]; in [4], -0.679% [at 8.55 µM]; in experiment [5] it was -2.21% [at 7.04 µM]; in experiment [9], 10.6% [at 8.47 µM]. Further, the results for the activity, negative = cytotoxicity in [3] and in [8] were 0.291% [at 8.53 µM] and 16.3% [at 6.72 µM], respectively. In addition, the activation in experiment [7] is 0.26% [at 8.08 µM]. Further, in the experiment with Aromatase (Homo sapiens), the activity, negative = inhibition was 2.18% [at 8.47 µM].
Turning to `CCC(OC(C)=O)C(CC(C)NC)(c1ccccc1)c1ccccc1` (stereo not drawn), the Potency result in [1], in experiment [5] and in experiment [15] was “inactive” throughout. Further, the Potency in experiment [2] was 7.76 µM (active); in experiment [3], 15.5 µM (active); in experiment [10], 49.4 µM (active); in experiment [6], 27.5 µM (active); in [12] it was 21.9 µM (active); in [13], 19.5 µM (active). For the same compound, the Potency in [14] is 19.5 µM (active). Further, in experiment [11], the compound was called inactive.
For `FC(F)C(F)(F)OCC(Cn1cncn1)c1ccc(Cl)cc1Cl` (stereo not drawn), the Potency entry in experiment [1] and in experiment [9] was “inactive” each time. In addition, the Potency in experiment [2] is 3.05 µM (active); in experiment [3] it was 4.83 µM (active); in experiment [4], 7.65 µM (active); in experiment [5] it was 54.6 µM (active); in experiment [14], 60.8 µM (active); in the experiment with Aromatase (Homo sapiens) it was 7.65 µM (active).
In the case of `CCN(CC)Cc1nccn1-c1ccc([N+](=O)[O-])cc1C(=O)c1ccccc1Cl`, the Potency entry in experiment [1], in experiment [5], in [6], in experiment [7] and in [8] was “inactive” throughout. Also, the Potency in experiment [2] and in experiment [3] was 29.8 µM (active) each time.
As for `Nc1ccccc1-c1ccccc1`, the Potency result in [1], in experiment [2], in experiment [3], in [5], in experiment [6] and in experiment [7] was “inactive” throughout. Besides, the Potency result (in experiment [8]; in experiment [15]; in experiment [9]; in the experiment with Aromatase (Homo sapiens)) was “inactive” in each case.
On to `COC(=O)/C=C(\C)OP(=O)(OC)OC`, for which the Potency entry in experiment [1], in experiment [2], in experiment [5], in experiment [6], in [14] and in experiment [7] was “inactive” each time. The Potency result in [16], in [8], in experiment [17] and in [9] was “inactive” each time. Further, in [3], the Potency is 24.3 µM (active).
As for `BrCC(Br)(Br)Br`, the Potency entry in [1], in [5], in experiment [10], in experiment [6], in experiment [12] and in [13] was “inactive” throughout. The Potency entry in [14], in experiment [7], in [8], in [15], in experiment [19] and in experiment [9] was “inactive” each time. Besides, the Potency entry with Aromatase (Homo sapiens) was “inactive”. Also, the call in experiment [18] and in experiment [11] was inactive.
For `N#Cc1c2ccccc2cc2ccccc12`, the Potency entry in experiment [1], in experiment [3], in [5], in [6], in experiment [12] and in experiment [7] was “inactive” in each case. For the same compound, the Potency result (in experiment [8]; with Aromatase (Homo sapiens)) was “inactive” each time. The call in experiment [11] was inactive.
Turning to `CC(=O)[O-].CC(=O)[O-].O.O.O.[Pb+2]`, the Potency entry in experiment [1], in experiment [2], in experiment [3], in experiment [5], in experiment [13] and in experiment [7] was “inactive” each time. In addition, the Potency result (in experiment [8]; in experiment [9]; with Aromatase (Homo sapiens)) was “inactive” in each case.
As for `CCN(CC)CCc1c[nH]c2ccccc12`, the Potency entry in [1], in experiment [3], in experiment [4], in experiment [5], in [6] and in experiment [7] was “inactive” in each case. Besides, the Potency entry in [16], in experiment [8], in experiment [15], in experiment [19], in experiment [17] and in experiment [9] was “inactive” in each case.
With `CC(=O)[O-].CC(=O)[O-].CC(=O)[O-].[Cr+3]`, the Potency entry in experiment [1], in experiment [5], in experiment [6], in experiment [7], in experiment [8] and in experiment [9] was “inactive” throughout. Also, the Potency was 60.9 µM (active) in experiment [3], 19.3 µM (active) in experiment [4] and 54.3 µM (active) in [13].
Turning to `CNC(=O)Oc1cc(C)cc(C(C)C)c1`, the Potency result in experiment [1], in experiment [4], in experiment [5], in [6], in [13] and in experiment [14] was “inactive” in each case. Besides, the Potency entry in experiment [7], in [8], in experiment [15], in experiment [19], in [17] and in experiment [9] was “inactive” each time. Besides, the Potency entry with Aromatase (Homo sapiens) is “inactive”.
Regarding `c1ccc(Nc2ccc(Nc3ccccc3)cc2)cc1`, the Potency entry (in [1]; in experiment [6]; in [7]; in [8]; in experiment [9]; with Aromatase (Homo sapiens)) was “inactive” throughout. Moreover, the Potency in experiment [3] was 21.6 µM (active); in [4], 24.2 µM (active); in experiment [14], 9.65 µM (active); in experiment [16], 1.73 µM [inconclusive] (active); in experiment [19] it was 6.09 µM (active).
In the case of `CNC(=O)CSP(=O)(OC)OC`, the Potency entry in experiment [1], in experiment [2], in experiment [4], in [5], in [6] and in experiment [13] was “inactive” each time. Further, the Potency result in experiment [7], in experiment [8], in experiment [15], in [19], in experiment [17] and in experiment [9] was “inactive” in each case. The Potency result with Aromatase (Homo sapiens) was “inactive”.
